Source: PubChem
Shown are actives, neighbours in structure and some others; about 3.6% of the full set was active somewhere.
NadD block = blocks S. aureus nicotinate mononucleotide adenylyltransferase; purified NadD enzyme, colorimetric absorbance read-out; inhibition, % at 20 µM; 0.78% of 360,000 active; in the data active = inhibition above about 26%
FAS TE block = blocks the thioesterase domain of human fatty acid synthase; recombinant FAS-TE, OMFH fluorogenic substrate, fluorescence endpoint; inhibition, % at 15 µM; 0.67% of 360,000 active;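 active = compounds whose normalised, plate-corrected inhibition of enzyme fluorescence in the single-dose primary screen is 50% or more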;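 also: 0% = DMSO with enzyme and 100% = substrate without enzyme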
CendR NRP1 mod = modulators of CendR peptide binding to human neuropilin-1 | O14786 | FAM-RPARPAR peptide binding to NRP-1, fluorescence polarization | inhibition, % at 25 µM | 0.85% of 360,000 active;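 active = inhibition or corrected inhibition above about 18%, plus a signal ratio from 0.5 to 1.5, limit read from the data, passing the limit was not always enough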
CRFBP-R2 block = antagonists of CRF-binding protein/CRF-R2 receptor complex; HEK293 CRF-R2/CRF-BP, CRF-induced calcium fluorescence; inhibition, % at 11.8 µM; 0.59% of 350,000 active; AID 588475;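 active = inhibition of the ligand-induced calcium signal above about 50% at the single tested concentration, limit read from the data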
Myeloid diff 2 = myeloid differentiation induction; ER-HoxA9 myeloid progenitors, lysozyme-GFP differentiation, flow cytometry; calls only at 10 µM; 1% of 360,000 active; AID 624256;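 active = normalized GFP-positive differentiation at or above the plate's own cutoff, the solvent-only control mean plus 3 SD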;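 also: cells exposed to compound for four days before flow analysis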
Starred values were filed as active, the others as inactive; i = inactive; / = no result shown; + = active, no number.

SMILES | NadD block | FAS TE block | CendR NRP1 mod | CRFBP-R2 block | Myeloid diff 2
Cc1ccc(S(=O)(=O)/N=C2\C=C(NS(=O)(=O)c3ccccc3)C(=O)c3ccccc32)c(C)c1 | 32.3* | 16.5 | 19.6 | 30.2 | i
Cc1nn(C)c(Cl)c1NC(=O)OCc1ccc(Cl)cc1Cl | -0.5 | 1.8 | -4.4 | 51.8* | i
CCCCc1ccc(S(=O)(=O)N2CCC3(CC2)OCCO3)cc1 | -13.3 | 16.3 | 32.6* | 0.1 | i
O=C(O)c1cc(-c2cccnc2)nc2ccc(Br)cc12 | 3.7 | -1.8 | 1.8 | -2.8 | +
COc1ccc(-c2nc(NC(=O)c3ccc(OCC(=O)Nc4ccc(F)cc4)c(OC)c3)sc2C)cc1 | 25.8 | -6.5 | 2.7 | -1.2 | i
CCOC(=O)[C@@H]1[C@H]2COc3ccccc3[C@@H]2N2C(=O)N(c3cccc(Cl)c3)C(=O)[C@]12C | -10.3 | 34.5 | 27.6* | 2.8 | i
CN(C)CCNc1ncnc2c1ncn2[C@H]1CN(Cc2ccco2)C[C@@H](CO)O1 | 2.1 | -7.9 | -9.5 | / | i
Cc1ccc(S(=O)(=O)c2c(N)n(/N=C/c3ccco3)c3nc4ccccc4nc23)cc1C | 53.8* | 24.9 | -101.7 | -34.3 | i
Cc1ccc(CS(=O)(=O)c2ccc(C(=O)N3CCN(c4ccccn4)CC3)cc2[N+](=O)[O-])cc1 | 2.2 | 13.8 | -9.9 | -4.0 | +
COc1ccccc1N1CCN(C2CCCN(C(=O)CN3CCCCC3=O)C2)CC1 (stereo not drawn) | -7.4 | -8.7 | 20.2* | -3.1 | i
CC(/C=C/c1ccc(O)cc1)=N/O | 3.2 | -5.3 | -7.2 | -6.6 | +
O=C1c2cccc3c(N4CCCCC4)ccc(c23)C(=O)N1c1ccccn1 | -2.3 | -51.1 | -37.3 | -8.9 | i
COc1ccc(S(=O)(=O)NC(=O)C2(C)CCN2C(=O)CCC2CCCC2)cc1OC (stereo not drawn) | -5.5 | -10.7 | -8.1 | / | i
COC(=O)CSc1nc(N)c2c3c(sc2n1)C(c1ccccc1)SC(c1ccccc1)C3 (stereo not drawn) | 49.7* | 38.9 | -60.9 | -32.6 | /
Nc1c(C(=O)C2CC2)sc2nc(-c3ccccc3)cc(C(F)(F)F)c12 | -5.1 | -143.5 | 122.6 | -349.9 | +
COc1ccc(C2CC(c3ccccc3)=NN2S(=O)(=O)c2ccccc2)c(OC)c1 (stereo not drawn) | -0.2 | 34.4 | -26.4 | -0.3 | i
COC(=O)C1CSC(C)(C)C(=O)N1 (stereo not drawn) | 2.6 | -4.7 | -2.1 | 25.4 | i
Cc1cc(Cl)c(C)c(S(=O)(=O)Oc2ccccc2NC(=O)CCC(=O)O)c1Cl | 0.4 | -7.2 | -0.6 | -10.3 | i
Cc1ccc(-c2cc(-c3ccccc3)c3c(N)c(S(C)(=O)=O)sc3n2)cc1 | 25.7 | 31.4 | 8.4 | -15.5 | i
CSc1ccc(OC2(C)CCN(Cc3ccc(C(C)C)cc3)C2)cc1 (stereo not drawn) | -2.5 | 23.5 | 12.3 | / | i
Cc1ccc(S(=O)(=O)N(C)C)cc1NC(=O)COC(=O)c1ccc2c(c1)NC(=O)CS2 | -1.3 | 0.4 | 13.5 | 11.2 | i
CC(C)C[C@@H](CN1CCC[C@@H]1CN1C(=O)C(=O)NC[C@@H]1Cc1ccccc1)N1C[C@H](Cc2ccc(O)cc2)N(CC2CCCCCC2)C(=O)C1=O | 23.8 | 4.9 | 0.3 | -11.8 | i
CN1CCCN(C(=O)c2cc(=O)[nH]c3ccccc23)c2nc3ccccc3nc21 | 2.4 | -2.6 | 6.6 | -4.8 | i
Cc1cccc(C(=O)NCC(=O)NC(C)CCc2ccccc2)c1 (stereo not drawn) | -5.6 | -0.5 | 7.4 | -1.8 | i
CCOC(=O)/C(C#N)=N/Nc1ccc(S(=O)(=O)N2CCc3ccccc32)cc1 | 9.9 | 28.6 | 5.9 | 47.6 | i
SMILES | NadD block | FAS TE block | CendR NRP1 mod | CRFBP-R2 block | Myeloid diff 2
NC(=O)CSc1nnnn1-c1ccc2c(c1)OCCO2 | -3.3 | -5.0 | -4.7 | 81.2* | i
Cc1nonc1NC(=O)CSc1nc2ccccc2o1 | -1.2 | -3.9 | 16.5 | -8.5 | i
CC1(C)Cc2c(sc3[nH]c(=O)n(CC(=O)NCC4CCCO4)c(=O)c23)CO1 (stereo not drawn) | 3.1 | -6.5 | 2.3 | 83.6* | i
CCN1C[C@@H]2[C@@H]3C(=O)N(Cc4ccccc4)C(=O)[C@@H]3[C@](CC)(C1=O)N2C(=O)c1ccc(C(F)(F)F)cc1 | 3.2 | -10.0 | 29.6* | -7.2 | i
CCOc1ccc(C2=Nn3c(CC)nnc3SC2)cc1 | 0.7 | -5.1 | 3.1 | 7.5 | i
COc1ccc(/C=C2\C(=O)NCC(=O)N2C)cc1 | 3.1 | -10.1 | 5.8 | 1.8 | +
